A selection: hits, their analogues and other compounds. The true share with any hit is near 19%.
HT1080-NT tox – kills 2HG-producing HT-1080-NT fibrosarcoma cells; HT-1080-NT fibrosarcoma viability, CellTiter-Glo ATP luminescence, 48 h; Potency, µM (titrated, usually from 46.1 µM), inactives show at the top dose activity, negative = less viability, actives largely listed as cytotoxic; actives 1.6% (n = 360,000); AID 686970;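 note: NT is the 2HG producing partner of a matched IDH1 knockdown line; potency is the fitted concentration of half-maximal effect; 0% = DMSO-treated cells and -100% = media-only wells without cells; nearly all actives have a fitted effect of over 55% in size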
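A 48-hour cytotoxicity screen used HT-1080-NT cells plated 2 hours before compound delivery. ATP-based CellTiter-Glo luminescence measured viability, normalized to DMSO and no-cell controls.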
TDP1 cell noCPT – qHTS for Inhibitors of human tyrosyl-DNA phosphodiesterase 1 (TDP1): qHTS in cells in absence of CPT | Potency, µM (series often up to 46.2 µM), for the others: at the highest dose activity change, negative = growth inhibition, actives largely listed as inhibitors | DT40 Tdp1-/- hTDP1 cells, no CPT, ATP luminescence, 48 h | AID 686978, 2013 | actives 15% (n = 420,000); note: potency is the fitted concentration of half-maximal effect; nearly all actives have a fitted effect of over 55% in size
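Growth kinetics read by CellTiter-Glo luminescence after ≥48 hr at 37 °C. Cells: DT40 Tdp1-/- stably carrying human TDP1, 400 per well, compound exposure in the absence of CPT (DMSO vehicle).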
HT1080 IDH1KD tx – kills HT-1080 cells with IDH1 knockdown. HT-1080 IDH1 knockdown viability, ATP luminescence, 48 h. Potency, µM (top dose mostly 46.1 µM), for the others: at the top dose activity, negative = toxicity, actives largely listed as cytotoxic. actives 2% (n = 360,000). AID 686971;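 note: potency is the fitted concentration of half-maximal effect; 0% = DMSO wells and -100% = cell-free medium wells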
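Cytotoxicity counter-line: IDH1KD HT-1080, 48 h, CellTiter-Glo. Curves classed by r2, magnitude and activity.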
uPA generation – blocks generation of uPA at the cell surface; actives 0.31% (n = 330,000); Potency, µM (titrated, usually from 38.3 µM), without a hit: at the top dose activity change, negative = inhibition, most hits filed as inhibitors; AID 540303; cell surface uPA generation assay, qHTS; active = well fitted inhibition curve with a large enough effect; inconclusive = small, poorly fitted or top-dose-only effect; inactive = no such curve, though single readings can be large or run the other way; tested in mouse RAW 264.7 cells; note: potency is the fitted concentration of half-maximal effect; nearly all actives have a fitted effect of over 55% in size
IL1B secr inh – blocks inflammasome-driven IL-1 beta release; activity change, % at 57.5 µM; THP-1 LPS/ATP IL-1B secretion, AlphaLISA, 16 h; active compounds read low; actives 4.7% (n = 360,000); in the data active = activity change below about -50%; inconclusive = mostly about -30% to -49%
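Secreted IL-1B measured by AlphaLISA bead assay after 16 h compound exposure of THP-1 cells; compounds (final up to 57.5 uM) added 1 h before LPS (250 ng/mL) and ATP (1.25 mM) stimulation; lower signal means less secretion.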
TDP1 cell CPT – DT40-hTDP1 cell growth loss with CPT; chicken DT40 Tdp1-/-;hTDP1 cells + 20 nM CPT, ATP luminescence, 48 h; Potency, µM (series often up to 46.2 µM), for inactives: at the highest dose activity change, negative = growth inhibition, usual class: inhibitors; actives 12% (n = 420,000); AID 686979; note: potency is the fitted concentration of half-maximal effect; nearly all actives have a fitted effect of over 55% in size
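Chicken DT40 Tdp1-/- cells stably complemented with human TDP1 were seeded at 400 cells/well in medium containing 20 nM camptothecin, exposed to pin-transferred compounds, and grown at 37 °C for at least 48 hr. Viability was read as ATP luminescence.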
An asterisk follows results filed as active; ? = inconclusive; . = not tested or not shown; [ ] = remark or other dose. Unless noted, calls come from the whole dose curve; as a rule, active = well fitted curve in the direction sought with a large enough effect; inconclusive = small, poorly fitted or top-dose-only effect, or another doubt; inactive = no such curve, though single readings can be large; an effect the other way counts as inactive or inconclusive. Unless noted, % is set by controls: 0 for no effect and ±100 for the full control effect.

SMILES	HT1080-NT tox	TDP1 cell noCPT	HT1080 IDH1KD tx	uPA generation	IL1B secr inh	TDP1 cell CPT
COc1ccc(CCN2C(=O)CC(NNc3ccc([N+](=O)[O-])cc3)C2=O)cc1OC (configuration not stated)	-1%	21µM*	-2%	5%	-6	21µM*
COc1ccc(OC)c(S(=O)(=O)N2CCCC(N3CCN(c4ccccc4)CC3)C2)c1 (configuration not stated)	0%	26µM*	-13%	-13%	32	?
Cn1c(=O)[nH]c(=O)c2c1nc(CN1CCN(c3cccc(Cl)c3)CC1)n2Cc1ccccc1Cl	7%	15µM*	0%	13%	17	?
CC(C)=NNc1nc(-c2ccc([N+](=O)[O-])cc2)cs1	-5%	21µM*	?	-1%	?	?
COc1ccc(C(c2nnnn2C2CCCCC2)N2CCN(c3ccc(OC)cc3)CC2)cc1 (configuration not stated)	-3%	16µM*	-12%	12%	-9	23µM*
C[C@H](NC(=O)c1nc[nH]c1C(=O)N[C@@H](CCCCNC(=O)OC(C)(C)C)C(=O)OC(C)(C)C)c1ccccc1	?	23µM*	?	?	-52*	?
CCOc1ccc(OCC)c(NS(=O)(=O)c2cc(Br)cc3c2N(C(C)=O)C(C)C3)c1 (configuration not stated)	.	13µM*	.	.	.	?
CCCOc1ccc(NC(=O)CC2C(=O)N(c3ccc(C)cc3)C(=O)N2Cc2cccc(OC)c2)cc1 (configuration not stated)	.	-12%	.	.	.	-3%
Cc1ccc(C)c(OCCC(=O)OCC(=O)Nc2cccnc2Cl)c1	-2%	?	-6%	-6%	-8	15µM*
Cc1cc(NC(=O)CSc2ncc(C(=O)Nc3ccccc3)c(=O)n2C)no1	.	1%	.	.	.	-3%
COc1ccc(CCN2CN(S(=O)(=O)c3ccc(OC)cc3)c3nc4ccccc4nc32)cc1	-3%	?	-8%	-4%	2	?
O=C(NCCCNC(=O)c1cccs1)c1cccs1	5%	9.2µM*	3%	1%	15	8.2µM*
CCOc1ccc2ccccc2c1/C=N/NC(=O)CNC(=O)c1ccccc1F	2%	?	-5%	4%	-30	-18%
COC(=O)c1ccccc1NC(=O)C1(c2cccs2)CCOCC1	.	21µM*	.	.	.	?
COc1ccc(C(NC(C)=O)c2ccc3cccnc3c2O)c(OC)c1 (configuration not stated)	?	2.9µM*	6.5µM*	-21%	111	3.7µM*
CC1Cc2cc(S(=O)(=O)CCC(=O)NCc3ccccc3Cl)ccc2N1C(=O)C1CC1 (configuration not stated)	.	7.3µM*	.	.	.	7.3µM*
CCC(C(=O)NCc1ccccc1OC)n1nc(C)n2c(cc3occc32)c1=O (configuration not stated)	2%	-45%	15%	-4%	-19	?
COc1ccc(CCN2CN(S(=O)(=O)c3ccc(C)cc3)c3nc4ccccc4nc32)cc1OC	6%	?	-2%	0%	6	23µM*
COC1=CC(=NCl)C=CC1=NCl	24%	16µM*	22%	.	44	21µM*
CCN1CCN(C(c2cccs2)C(C)NC(=O)C(=O)N2CCCCC2)CC1 (configuration not stated)	19%	7%	8%	-6%	1	-1%
CC1CCN(S(=O)(=O)c2cn(CC(=O)Nc3ccc(F)c(Cl)c3)c(=O)c3ccccc23)CC1	.	23µM*	.	.	.	23µM*
CC(C)NCC(O)COc1ccc(Br)cc1 (configuration not stated)	-3%	-18%	-6%	2%	-2	3%
CC1(C)Cc2ccccc2C(/C(=N/O)C(N)=O)=N1	-14%	-6%	2%	3%	0	-2%
O=C(CN1CCOCC1)Nc1c2c(nc3ccccc13)N(Cc1ccccc1)CC2	-10%	-15%	-4%	-2%	-9	-26%
C#CCn1c(=NC(=O)c2cc(-c3cccs3)nc3ccccc23)sc2cc(S(N)(=O)=O)ccc21	?	?	26µM*	4%	16	?
SMILES	HT1080-NT tox	TDP1 cell noCPT	HT1080 IDH1KD tx	uPA generation	IL1B secr inh	TDP1 cell CPT
CC(=O)N1c2c(cc(Br)cc2S(=O)(=O)N2CCN(c3cccc(Cl)c3)CC2)CC1C (configuration not stated)	.	9.2µM*	.	.	.	10µM*
C[C@H](NC(=O)[C@@H]1CCCN1C(=O)[C@@H]1CCCN1C(=O)c1cccc2ccccc12)c1ccccc1	-1%	?	5%	.	51	-28%
COc1ccc(C(=O)CCN2CCCC(C)C2)cc1 (configuration not stated)	?	?	-2%	-9%	-24	23µM*
Nc1c(C(O)(C(F)(F)F)C(F)(F)F)cc(C(O)(C(F)(F)F)C(F)(F)F)c2ccccc12	21µM*	?	23µM*	13%	-96*	?
CCOc1ncccc1C(=O)NCc1cccc(OC)c1	22%	-25%	27%	-4%	-15	?
O=S(=O)(NCCc1csc(-c2cccnc2)n1)c1ccc2c(c1)OCCO2	0%	-23%	0%	2%	-1	?
O=c1oc2ccccc2nc1/C=C(O)/C=C\c1ccccc1	0%	23µM*	13%	-15%	-54*	15µM*
CSc1nccc(NC(=O)c2cccc(Br)c2)n1	-22%	21µM*	-10%	5%	?	-5%
O=C(O)c1cc(-c2cccnc2)nc2ccccc12	7%	0%	11%	2%	7	1%
CCN(CC)CCNC(=O)c1cc(Nc2ccc(OC)c(OC)c2)nc2ccccc12	-22%	11%	?	-2%	-58*	-25%
COc1ccc(NC(=O)CCc2nc(-c3ccc(C)cc3)no2)c(OC)c1	-2%	18µM*	8%[9.24 µM]	7%	24	?
C/C(=N\NC(=O)c1cccnc1)c1ccc(C)c([N+](=O)[O-])c1	-8%	-5%	-7%	-8%	-8	-5%
CCOCCCNC(=O)c1ccc(-n2c(=S)[nH]c3ccccc3c2=O)cc1	8%	-5%	14%	-4%	-5	2%
Cc1ncoc1C(=O)N1CCOc2ccc(CN3CCN(c4ccccn4)CC3)cc2C1	.	?	.	.	.	-7%[9.04 µM]
CC[C@H](C)[C@H](NC(=O)[C@H](CCCN=C(N)N)NC(=O)[C@H](CCCN=C(N)N)NC(=O)[C@H](CC(C)C)NC(=O)[C@H](Cc1ccccc1)NC(=O)CNC(=O)CN)C(=O)N[C@@H](CCCN=C(N)N)C(=O)N1CCC[C@H]1C(=O)N[C@@H](CCCCN)C(=O)N[C@@H](CC(C)C)C(=O)N[C@@H](CCCCN)C(=O)O	.	-8%[4.12 µM]	.	.	.	2%[4.12 µM]
COc1cc(NC(=O)c2cccs2)c(C(=O)OCC(=O)c2cc(C)n(-c3ccc(F)cc3)c2C)cc1OC	13%	?	17%	9%	28	-10%
COc1ccc(-n2c(=O)c(-c3cc(F)cc(F)c3)nc3cncnc32)cc1	.	20%	.	.	.	0%
Cc1c(C)n(C)c2ccc(C(=O)NCCCN3CCCCC3)cc12	-9%	?	1%	1%	-9	4%
CC(C)C(NC(=O)c1ccc(C(C)(C)C)cc1)C(=O)N1CCC(C(N)=O)CC1 (configuration not stated)	4%	?	11%	1%	1	?
CCOc1cc(CN2CCN(S(=O)(=O)Cc3ccccc3)CC2)ccc1OC	14%	23µM*	-5%	-1%	15	-19%
C=CCOc1ccc(/C=N/n2nnnc2N)cc1OC	3%	-3%	10%	10%	-19	3%
CN1CCc2c(sc3c2C(=O)NC(c2ccco2)N3)C1 (configuration not stated)	1%	-2%	-5%	.	-2	-16%
